Hit rate of the full screen: of about 390,000 compounds, about 610 (0.16%) were called active. Where a call stands in place of a potency, no number is given. Not shown: some 4% with an inconclusive outcome. This is one part of a sample in which actives are shown more often than they occur. Calls follow the shape of the dose curve; as a rule, active = well fitted inhibition curve with a large enough effect; inconclusive = small, poorly fitted or top-dose-only effect, or effect the other way, or another doubt; inactive = no such curve, though single readings can be large or run the other way.
experiment: Nrf2 qHTS screen for inhibitors: counterscreen for cytotoxicity; conditions: A549 ARE-Fluc cells, CellTiter-Fluor viability, 18-24 h; series mostly up to 46 µM
Outline: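 Cytotoxicity counterscreen: CellTiter-Fluor fluorescence was measured in A549 ARE_Fluc cells after 18-24 h of compound exposure in a concentration series. The subsequent BugLite luminescent read reports ARE-luciferase activity.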
Potency is read from the fitted curve at half-maximal effect.

| Compound | Potency |
| --- | --- |
| O=C(NNC(=O)c1cccc(S(=O)(=O)Nc2ccc(Cl)cc2)c1)c1ccc(=O)[nH]c1 | inactive |
| CCOc1ccc(N=Cc2c(O)n(-c3cccc(C)n3)c(=O)c3ccccc23)cc1 | 18.4 µM (active) |
| COc1ccc(-c2ccc(OC)c(C3C4C=CCC(C)C4C(=O)N3Cc3ccccc3)c2)cc1C (stereo unspecified) | inactive |
| O=C1CCc2cc(S(=O)(=O)Nc3cccc(Oc4ccccc4)c3)ccc2N1 | inactive |
| O=C(CSc1nnc(-c2ccccc2F)o1)Nc1cccc(C(F)(F)F)c1 | inactive |
| Cc1ccc(-c2nc(=N)sn2Cc2ccccc2)cc1 | inactive |
| Cc1c(C)n(Cc2ccc(Cl)cc2)c2ccc(C(=O)NCCc3ccc(S(N)(=O)=O)cc3)cc12 | inactive |
| Cc1cccc(NC(=O)c2ccc3nc(C(C)C)oc3c2)c1C | inactive |
| Cc1onc(-c2ccc(F)cc2F)c1C(=O)Nc1cccc(C(F)(F)F)c1 | inactive |
| CC(=O)NC(c1cccs1)c1cc(Cl)c2cccnc2c1O (stereo unspecified) | inactive |
| COc1cccc(C(=O)NC2CCN(C#N)CC2)c1 | inactive |
| CC(=O)N1CCCc2ccc(NS(=O)(=O)c3ccc(F)cc3F)cc21 | inactive |
| O=C(NC(Nc1nc2ccc([N+](=O)[O-])cc2s1)(C(F)(F)F)C(F)(F)F)c1ccccc1 | 10.3 µM (active) |
| Cc1ccc(CNc2ncnc3cc(-c4ccc5c(c4)OCO5)ccc23)o1 | inactive |
| CCN(CC)c1nc(C#N)nc(OC)n1 | inactive |
| CCCS(=O)(=O)N1CCC(n2c(C(F)(F)F)nc3cccnc32)CC1 | inactive |
| C=CC(=O)Nc1ccc(Nc2ccnc(Nc3ccc(N4CCN(C)CC4)cc3)n2)cc1 | 9.2 µM (active) |
| Cc1ccc(Nc2c(-c3ccc(N(C)C)cc3)nc3nc[nH]n23)cc1 | inactive |
| CCOc1ccc(Br)cc1S(=O)(=O)Nc1cccc(S(=O)(=O)N(CC)CC)c1 | inactive |
| Cc1ccc(OCCn2c(CNc3ccccc3C)nc3ccccc32)cc1 | inactive |
| C=C1CCN(Cc2ccc(OC)cc2)S(=O)(=O)c2ccccc21 | inactive |
| Cc1cc(NS(=O)(=O)c2ccc3oc(=O)c4ncn(C)c4c3c2)ccc1Br | inactive |
| C=C1CCN(C(CC(C)C)C(=O)NCc2cc(OC)c(OC)c(OC)c2)S(=O)(=O)c2ccccc21 (stereo unspecified) | inactive |
| O=C(CNC(=O)c1ccc(Cl)c(C(F)(F)F)c1)OC(C(=O)Nc1cc(C(F)(F)F)ccc1Cl)c1ccccc1 (stereo unspecified) | inactive |
| COc1ccc(Cn2c(=O)[nH]c3cc(C(=O)N4CCN(C(=O)c5ccco5)CC4)ccc3c2=O)cc1 | inactive |
| COc1cc(OC)c2ccc(=O)oc2c1C(CCN1CCN(c2ccccc2)CC1)c1ccc2c(c1)OCO2 (stereo unspecified) | 23.1 µM (active) |
